Assay results reported in PubChem BioAssay (Tox21).
Inconclusive results are not listed. A call without a number means that no potency is given here. The source made the active and inactive calls. Unless noted, calls follow the shape of the full dose curve.

Columns and labels:
[1] = Nuclear factor erythroid 2-related factor 2/antioxidant responsive element (Nrf2/ARE) small molecule agonists: luciferase reporter gene qHTS assay in human keratinocytes (AID 1919969); also: nearly all actives have a fitted effect of over 35% in size; also: potency is read from the fitted curve at half-maximal effect
[2] = target: Gonadotropin-releasing hormone receptor (Homo sapiens) (UniProt P30968); experiment: Human gonadotropin-releasing hormone receptor (GnRHR) small molecule agonists, calcium flux assay in GnRHR-HEK293 cells (AID 1920063); also: nearly all actives have a fitted effect of over 35% in size; also: potency is read from the fitted curve at half-maximal effect
Chain of Gonadotropin-releasing hormone receptor (Homo sapiens) (P30968 whole entry, looked up): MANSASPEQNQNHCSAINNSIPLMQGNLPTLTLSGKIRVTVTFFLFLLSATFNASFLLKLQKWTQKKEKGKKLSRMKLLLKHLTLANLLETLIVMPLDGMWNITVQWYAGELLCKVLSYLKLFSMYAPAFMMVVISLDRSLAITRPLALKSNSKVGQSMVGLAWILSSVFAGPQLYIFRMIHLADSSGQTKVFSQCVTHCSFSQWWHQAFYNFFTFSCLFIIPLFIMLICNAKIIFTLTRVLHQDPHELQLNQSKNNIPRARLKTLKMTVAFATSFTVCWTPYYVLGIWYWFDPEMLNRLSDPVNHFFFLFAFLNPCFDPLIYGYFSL
Summary of the method: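 Intracellular calcium rise is the read-out: engineered human GnRHR HEK293 cells, dye-loaded, are exposed to DMSO-dissolved compounds and fluorescence at Ex/Em 480/540 is tracked for 3 min.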

[3] = target: KiSS-1 receptor (Homo sapiens) (UniProt Q969F8); experiment: Human kisspeptin (KISS1R) small molecule agonists, calcium flux assay in KISS1R-HEK293 cells (AID 1920064; active = well fitted activation curve with a large enough effect in the repeat runs; also: potency is read from the fitted curve at half-maximal effect)
Chain of KiSS-1 receptor (Homo sapiens) (Q969F8 whole entry, looked up): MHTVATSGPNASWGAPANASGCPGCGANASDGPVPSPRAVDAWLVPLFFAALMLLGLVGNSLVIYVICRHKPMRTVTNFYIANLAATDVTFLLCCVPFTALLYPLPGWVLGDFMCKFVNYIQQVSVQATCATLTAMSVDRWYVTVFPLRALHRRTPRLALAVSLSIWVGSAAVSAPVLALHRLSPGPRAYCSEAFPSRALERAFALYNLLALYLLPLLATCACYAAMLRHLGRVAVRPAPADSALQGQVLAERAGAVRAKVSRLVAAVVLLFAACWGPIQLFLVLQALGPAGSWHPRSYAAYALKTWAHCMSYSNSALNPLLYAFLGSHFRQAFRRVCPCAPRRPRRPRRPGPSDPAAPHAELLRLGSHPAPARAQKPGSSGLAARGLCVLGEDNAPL
Summary of the method: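 Concentration-response testing used 15 concentrations in triplicate on human KISS1R-expressing HEK293 cells. Calcium-dependent fluorescence (Ex/Em 480/540) was followed kinetically for 3 min after compound transfer.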

[4] = G protein-coupled receptor (GPCR) small molecule agonists, calcium flux assay: HEK293 wild type cell line counter screen (AID 1920065); also: potency is read from the fitted curve at half-maximal effect
Summary of the method: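 Fluorescence intensity signals activation. After overnight (18 h) culture and a 1 h calcium dye load at 37 C, compounds are added by pin tool and the plate read at 480/540 nm for 3 min in 1 s steps.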

[5] = target: Beta-2 adrenergic receptor (Homo sapiens) (UniProt P07550); experiment: Adrenergic beta2 receptor (ADRB2) small molecule antagonists, cell-based qHTS assay (AID 1963592); also: series mostly up to about 92 µM; nearly all actives have a fitted effect of over 50% in size
Chain of Beta-2 adrenergic receptor (Homo sapiens) (P07550 whole entry, looked up): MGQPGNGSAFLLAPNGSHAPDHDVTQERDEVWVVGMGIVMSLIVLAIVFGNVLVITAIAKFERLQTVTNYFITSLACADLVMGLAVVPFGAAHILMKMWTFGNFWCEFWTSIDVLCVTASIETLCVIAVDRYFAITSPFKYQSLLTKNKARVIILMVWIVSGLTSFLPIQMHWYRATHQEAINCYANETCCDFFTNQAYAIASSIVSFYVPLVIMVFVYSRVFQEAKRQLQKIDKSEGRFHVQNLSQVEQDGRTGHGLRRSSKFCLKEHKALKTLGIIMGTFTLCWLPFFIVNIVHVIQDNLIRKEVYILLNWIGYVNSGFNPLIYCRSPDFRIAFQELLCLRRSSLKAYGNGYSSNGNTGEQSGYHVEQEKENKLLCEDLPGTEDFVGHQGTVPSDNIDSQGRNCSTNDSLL
Summary of the method: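 Assay format: CHO-ADRB2 cells, 18-20hr seeding at 37C/5% CO2, then compound plus 1nM isoproterenol agonist mix for 0.5hr RT. Homogeneous time-resolved fluorescence cAMP detection after 1hr, expressed as 665/615 nm ratio.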

[6] = target: D(2) dopamine receptor (Homo sapiens) (UniProt P14416); experiment: Dopamine D2 receptor (DRD2) small molecule agonists, cell-based qHTS assay (AID 1963594); also: nearly all actives have a fitted effect of over 35% in size
Chain of D(2) dopamine receptor (Homo sapiens) (P14416 whole entry, looked up): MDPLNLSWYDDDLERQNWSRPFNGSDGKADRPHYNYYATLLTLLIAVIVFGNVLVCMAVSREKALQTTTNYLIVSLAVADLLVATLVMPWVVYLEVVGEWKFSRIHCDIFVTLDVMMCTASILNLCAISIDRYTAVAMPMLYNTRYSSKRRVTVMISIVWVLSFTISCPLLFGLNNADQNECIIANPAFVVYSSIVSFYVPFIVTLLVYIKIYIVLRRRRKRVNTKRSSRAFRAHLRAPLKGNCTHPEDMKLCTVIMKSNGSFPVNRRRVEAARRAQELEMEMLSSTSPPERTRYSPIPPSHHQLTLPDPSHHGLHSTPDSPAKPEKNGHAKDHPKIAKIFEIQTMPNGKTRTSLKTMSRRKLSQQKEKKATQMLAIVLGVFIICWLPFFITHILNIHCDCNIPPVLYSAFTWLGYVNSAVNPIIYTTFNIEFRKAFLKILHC
Summary of the method: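 HEK293 cells stably expressing human DRD2, pre-treated with PDE inhibitor Ro20-1724 (0.1 mM final) and compound 10 min at room temperature, then stimulated with NKH477 (200nM […]) for 30 min. cAMP read by HTRF (665/620 nm).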

[7] = target: D(2) dopamine receptor (Homo sapiens) (UniProt P14416); experiment: Dopamine D2 receptor (DRD2) small molecule antagonists, cell-based qHTS assay (AID 1963595; active = well fitted inhibition curve with a large enough effect in the signal ratio in the repeat runs, with a control signal flat; the % refers to the signal ratio)
Summary of the method: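 Human DRD2 antagonist qHTS measuring cAMP by HTRF. The cells are exposed to compound for 10 min, then to NKH477 (200 nM) and quinpirole (12 nM) for 30 min at RT, with Ro20-1724 (0.1 mM) present throughout.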

[8] = p53 small molecule agonists, cell-based qHTS assay with human liver microsomes (AID 1963577)
Summary of the method: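 Cells carrying a p53-responsive bla reporter were rested 5 h (37 C, 5% CO2) before compound transfer. Human liver microsomes plus NADPH, 0.5 mg/mL final apiece, supplied metabolism during the 16 h 37 C exposure.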

[9] = p53 small molecule agonists, cell-based qHTS assay with rat liver microsomes (AID 1963578)
Summary of the method: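 Fluorescence from a beta-lactamase reporter under a p53 response element was measured after cells had been incubated 16 h at 37 C with test compound and rat liver microsomes plus NADPH (0.5 mg/mL final each).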

[10] = p53 small molecule agonists, cell-based qHTS assay with human liver microsomes: qHTS cell viability counter screen (AID 1963579); also: nearly all actives have a fitted effect of over 45% in size
Summary of the method: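 Seed p53RE-bla cells at 4,000 per well; incubate 5 h at 37 C; add compound, human liver microsomes and NADPH; incubate 16 h at 37 C; add CellTiter-Glo; after 30 min at room temperature, read luminescence.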

[11] = p53 small molecule agonists, cell-based qHTS assay with rat liver microsomes: qHTS cell viability counter screen (AID 1963580); also: nearly all actives have a fitted effect of over 45% in size
Summary of the method: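 Cytotoxicity counter screen: intracellular ATP measured by CellTiter-Glo luminescence in the same wells as the beta-lactamase reporter read, on HCT-116 p53RE-bla cells exposed 16 h at 37 C to compounds with rat liver microsomes and NADPH, each 0.5 mg/mL final.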

[12] = p53 small molecule agonists, cell-based qHTS assay (AID 1963582; active = well fitted activation curve with a large enough effect in the signal ratio in the repeat runs, not every such curve was filed as active; the % refers to the signal ratio)
Summary of the method: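 After plating, p53RE-bla cells sat 5 h in the incubator; compounds or DMSO vehicle were pinned in; a 16 h incubation at 37 C followed; FRET substrate was added and, 2 h later at RT, fluorescence was measured.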

[13] = target: 5-hydroxytryptamine receptor 2A (Homo sapiens) (UniProt P28223); experiment: 5-hydroxytryptamine receptor 2A (HTR2A) small molecule antagonists, cell-based qHTS assay (AID 1963586); also: nearly all actives have a fitted effect of over 45% in size
Chain of 5-hydroxytryptamine receptor 2A (Homo sapiens) (P28223 whole entry, looked up): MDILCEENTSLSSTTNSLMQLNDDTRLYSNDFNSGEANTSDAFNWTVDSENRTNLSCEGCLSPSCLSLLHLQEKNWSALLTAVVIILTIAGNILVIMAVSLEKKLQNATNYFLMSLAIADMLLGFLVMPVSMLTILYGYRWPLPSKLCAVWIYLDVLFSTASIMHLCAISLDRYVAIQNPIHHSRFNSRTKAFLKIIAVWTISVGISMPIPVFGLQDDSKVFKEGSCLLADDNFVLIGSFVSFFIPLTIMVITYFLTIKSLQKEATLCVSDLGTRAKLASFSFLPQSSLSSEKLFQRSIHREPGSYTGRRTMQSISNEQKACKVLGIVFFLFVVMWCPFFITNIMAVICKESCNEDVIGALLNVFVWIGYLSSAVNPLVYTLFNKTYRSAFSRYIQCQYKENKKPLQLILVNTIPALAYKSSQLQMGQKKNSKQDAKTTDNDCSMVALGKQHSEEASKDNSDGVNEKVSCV
Summary of the method: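 CHO cells stably expressing human HTR2A were plated for 18 h at 37 C, then loaded with calcium dye for 1 h. Compounds were preincubated 5 min at room temperature before DOI (4 nM solution) was added. Kinetic fluorescence was read for 3 min.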

[14] = target: Muscarinic acetylcholine receptor M1 (Homo sapiens) (UniProt P11229); experiment: Cholinergic receptor muscarinic 1 (CHRM1) small molecule antagonists, cell-based qHTS assay (AID 1963588); also: nearly all actives have a fitted effect of over 40% in size
Chain of Muscarinic acetylcholine receptor M1 (Homo sapiens) (P11229 whole entry, looked up): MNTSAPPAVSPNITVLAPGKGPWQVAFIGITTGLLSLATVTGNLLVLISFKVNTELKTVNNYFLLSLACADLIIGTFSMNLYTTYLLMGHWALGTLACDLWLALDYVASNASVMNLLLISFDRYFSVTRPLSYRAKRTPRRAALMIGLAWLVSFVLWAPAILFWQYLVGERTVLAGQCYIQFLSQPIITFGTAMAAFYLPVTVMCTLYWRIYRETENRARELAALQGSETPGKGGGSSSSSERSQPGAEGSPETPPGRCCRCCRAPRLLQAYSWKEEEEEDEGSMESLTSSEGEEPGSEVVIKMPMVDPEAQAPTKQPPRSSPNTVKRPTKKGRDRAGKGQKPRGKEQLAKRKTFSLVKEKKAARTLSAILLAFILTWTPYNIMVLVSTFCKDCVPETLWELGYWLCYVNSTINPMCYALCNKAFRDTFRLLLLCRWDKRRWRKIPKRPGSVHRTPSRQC
Summary of the method: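 Compounds were tested at 15 concentrations in three independent runs. Dye-loaded CHRM1-CHO cells were exposed 5 min at room temperature before stimulation by acetylcholine added at 50nM. Intracellular calcium was read kinetically on FDSS for 3 min.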

[15] = target: Muscarinic acetylcholine receptor M1 (Homo sapiens) (UniProt P11229); experiment: Cholinergic receptor muscarinic 1 (CHRM1) small molecule agonists, cell-based qHTS assay (AID 1963589); also: nearly all actives have a fitted effect of over 35% in size
Summary of the method: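 Fluorescent calcium dye reports M1 activation in stably transfected CHO cells. Compounds, 15 concentrations, added after 1 h dye loading at 37 C; kinetic reading at 1 sec intervals.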

[16] = cAMP Responsive Elements (CRE) small molecule agonists, cell-based qHTS assay (AID 1963590)
Summary of the method: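 Compound exposure lasted 3 h at 37 C/5% CO2 in CRE-bla HEK 293T cells grown in assay medium with 10% dialyzed FBS and 25 mM HEPES. Reporter signal came from LiveBLAzer B/G FRET substrate, 2 h, room temperature.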

[17] = target: Beta-2 adrenergic receptor (Homo sapiens) (UniProt P07550); experiment: Adrenergic beta2 receptor (ADRB2) small molecule agonists, cell-based qHTS assay (AID 1963593);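 also: CHO cells stably overexpressing human ADRB2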
Summary of the method: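 CHO cells stably over-expressing ADRB2 were plated overnight at 37C, then dosed with compounds plus a stimulation mix containing 100uM IBMX and 25uM Ro-20-1724 for 0.5hr at room temperature. cAMP was measured by HTRF competition, 1hr.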

[18] = p53 small molecule agonists, cell-based qHTS assay: qHTS cell viability counter screen (AID 1963581); also: nearly all actives have a fitted effect of over 45% in size
Summary of the method: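 Luminescence from CellTiter-Glo, reflecting ATP content, serves as the cytotoxicity measure; it is taken after the 2 h reporter substrate step in HCT-116 p53RE-bla cells dosed for 16 h at 37 C.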

[19] = target: 5-hydroxytryptamine receptor 2A (Homo sapiens) (UniProt P28223); experiment: 5-hydroxytryptamine receptor 2A (HTR2A) small molecule agonists, cell-based qHTS assay (AID 1963587); also: nearly all actives have a fitted effect of over 30% in size
Summary of the method: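 CHO cells stably expressing human HTR2A, plated 18 h, loaded with calcium dye 1 h at 37 C. Agonist mode: compounds added and intracellular calcium fluorescence recorded kinetically for 2 min at 1 sec intervals.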

[20] = cAMP Responsive Elements (CRE) small molecule antagonists, cell-based qHTS assay (AID 1963591; active = well fitted inhibition curve with a large enough effect in the signal ratio in the repeat runs, not every such curve was filed as active; the % refers to the signal ratio)
Summary of the method: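 Stimulation used NKH477 at a final 0.25 uM for 3 h in compound-treated CRE-bla HEK293T cells, seeded 18 h beforehand. Reporter activity was measured with LiveBLAzer B/G FRET substrate after 2 h at room temperature.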

In the case of `OCCN(CCO)c1nc(N2CCCCC2)c2nc(N(CCO)CCO)nc(N3CCCCC3)c2n1`, the Potency [1] is reported as “inactive”, the Potency [2] is reported as 15.1 µM (active) and the Potency [3] is reported as 23.9 µM (active). For the same compound, the Potency [4] was 16.9 µM (active), the Potency [5] was “inactive” and the Potency [6] was “inactive”. For the same compound, the Potency [7] was “inactive”.
For `O=[N+]([O-])C1(Br)COCOC1`, the Potency [1] was 24.3 µM (active), the Potency [2] was 38.9 µM (active) and the Potency [3] was “inactive”. The Potency [8] was “inactive”, the Potency [9] was “inactive” and the Potency [10] was “inactive”. For the same compound, the Potency [11] was “inactive”, the Potency [12] was “inactive” and the Potency [13] was “inactive”. The Potency [14] was “inactive”, the Potency [15] was “inactive” and the Potency [16] was “inactive”. For the same compound, the Potency [17] was “inactive”, the Potency [6] was “inactive” and the Potency [7] was “inactive”.
With `OC/C=C/c1ccccc1` the Potency [1] was “inactive”, the Potency [2] was “inactive” and the Potency [3] was “inactive”. The Potency [10] was “inactive”, the Potency [11] was “inactive” and the Potency [18] was “inactive”. The Potency [13] was “inactive”, the Potency [19] was “inactive” and the Potency [14] was “inactive”. The Potency [15] was “inactive”, the Potency [16] was “inactive” and the Potency [20] was “inactive”. The Potency [5] was “inactive”, the Potency [17] was “inactive” and the Potency [6] was “inactive”. For the same compound, the Potency [7] was “inactive”.
For `C=CC(C)(C)CC(=O)OC`, the Potency [1] was “inactive”, the Potency [2] was “inactive” and the Potency [3] was “inactive”. For the same compound, the Potency [4] was “inactive”, the Potency [10] was “inactive” and the Potency [11] was “inactive”. For the same compound, the Potency [13] was “inactive”, the Potency [19] was “inactive” and the Potency [15] was “inactive”. For the same compound, the Potency [16] was “inactive”, the Potency [5] was “inactive” and the Potency [6] was “inactive”. The Potency [7] was “inactive”.
In the case of `CCc1oc2ccccc2c1C(=O)c1cc(Br)c(O)c(Br)c1`, the Potency [1] is reported as “inactive”, the Potency [2] is reported as “inactive” and the Potency [3] is reported as “inactive”. For the same compound, the Potency [4] was “inactive”, the Potency [18] was “inactive” and the Potency [16] was “inactive”. The Potency [20] was “inactive”, the Potency [5] was “inactive” and the Potency [6] was “inactive”. For the same compound, the Potency [7] was “inactive”.
For `CN1CCC(=C2c3ccccc3CCc3cccnc32)CC1`, the Potency [1] was “inactive”, the Potency [2] was “inactive” and the Potency [3] was “inactive”. The Potency [4] was “inactive”, the Potency [11] was “inactive” and the Potency [18] was “inactive”. For the same compound, the Potency [15] was “inactive”, the Potency [16] was “inactive” and the Potency [20] was “inactive”. The Potency [5] was “inactive” and the Potency [6] was “inactive”.
In the case of `NNc1nc(-c2ccc(N)cc2)cs1`, the Potency [1] is reported as 54.5 µM (active), the Potency [2] is reported as “inactive” and the Potency [3] is reported as “inactive”. The Potency [4] was “inactive”, the Potency [10] was “inactive” and the Potency [18] was “inactive”. The Potency [12] was “inactive”, the Potency [13] was “inactive” and the Potency [19] was “inactive”. The Potency [14] was “inactive”, the Potency [15] was “inactive” and the Potency [16] was “inactive”. For the same compound, the Potency [20] was “inactive”, the Potency [6] was “inactive” and the Potency [7] was “inactive”.
For `CC(C)=CCC[C@](C)(O)[C@@H]1CC=C(C)CC1`, the Potency [1] was 54.5 µM (active), the Potency [2] was “inactive” and the Potency [3] was “inactive”. The Potency [8] was “inactive”, the Potency [9] was “inactive” and the Potency [10] was “inactive”. The Potency [11] was “inactive”, the Potency [12] was “inactive” and the Potency [13] was “inactive”. The Potency [14] was “inactive”, the Potency [15] was “inactive” and the Potency [16] was “inactive”. The Potency [5] was “inactive”, the Potency [17] was “inactive” and the Potency [6] was “inactive”. The Potency [7] was “inactive”.
In the case of `COC(=O)C(C)=O`, the Potency [1] is reported as “inactive”, the Potency [2] is reported as “inactive” and the Potency [3] is reported as “inactive”. For the same compound, the Potency [10] was “inactive”, the Potency [11] was “inactive” and the Potency [18] was “inactive”. For the same compound, the Potency [13] was “inactive”, the Potency [19] was “inactive” and the Potency [15] was “inactive”. For the same compound, the Potency [16] was “inactive”, the Potency [20] was “inactive” and the Potency [5] was “inactive”. The Potency [7] was “inactive”.
